Assay results from PubChem BioAssay AID588850 (Sanford-Burnham Center for Chemical Genomics, 2011).
About 3,100 (0.86%) of roughly 360,000 compounds were called active. The entries come from a sample that favours actives as a whole. Unmarked numbers belong to inactive results.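 How the source made its calls: active means at least 50% inhibition at 5 µM, scaled per plate between neutral and stimulator controls; inactive means the rest.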

assay: inhibitors of PAF-induced NF-kB signaling, primary screen, cell-based, GFP fluorescence, uHTS (AID 588850); settings: KKLEB NF-kB-GFP reporter, GFP fluorescence overnight, at 5 µM, active compounds read high;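 further: PAF is a Pseudomonas aeruginosa culture filtrate used as stimulus; plate controls were PAF-stimulated DMSO wells for no effect and unstimulated DMSO wells for full effect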

Row | SMILES | inhibition
1 | COc1ccc(CCNC(=O)Nc2ccc3c(c2)c(=O)n(C)n3C)cc1OC | 14.5%
2 | O=c1[nH]c(CCl)nc2cc(-c3ccc(Cl)cc3)sc12 | 7.1%
3 | COc1ccccc1C(=O)Nc1cccc(C(=O)N2CCOCC2)c1 | -3.8%
4 | Cc1c(Cl)cccc1NC(=O)Nc1ccc(C(=O)N2CCCC2)cc1 | 3.8%
5 | COc1ccc(C2=Nn3c(nnc3-c3ccccc3OC)SC2)cc1OC1CCCC1 | 68.4% (active)
6 | CN(C)C(=O)c1cccc(-c2cnc3sc(NCc4ccc5c(c4)OCO5)nn23)c1 | 82.2% (active)
7 | CCOC(=O)CN1CC23C=CC(O2)C(C(=O)Nc2ccc(F)cc2)C3C1=O (stereo not given) | -8.9%
8 | CCOC(=O)CSc1ccccn1 | -2.8%
9 | CCCCCCCCc1c(O)nc(-n2[nH]c(C)c(CCO)c2=O)[nH]c1=O | 12.1%
10 | CCOC(=O)C(=Cc1ccccc1OC)C(=O)OCC | 26.4%
11 | C=CCc1cc(S(=O)(=O)c2ccc(O)c(CC=C)c2)ccc1O | 60.6% (active)
12 | CCOc1ccc2[nH]c(=O)c(CN(CCCO)S(=O)(=O)c3ccc(F)cc3)cc2c1 | 2.3%
13 | Cc1ccc(CCC(=O)Nc2ncc(Cc3cc(Cl)ccc3Cl)s2)o1 | 64% (active)
14 | CC(C)(C)C(=O)CCN1C(=O)C2(OCCO2)c2ccccc21 | -2.6%
15 | CC(=O)c1cccc(-c2cnc3c(NC=O)cc(-c4ccc(N(C)C)cc4)cn23)c1 | 29.8%
16 | CCOC(=O)C1(CCOC)CCN(Cc2cc3ccccc3s2)CC1 | 11.7%
17 | C=C(C)C(=O)O[C@H]1C/C(C)=C\C(=O)/C=C(\C)[C@H](O)[C@@H]2OC(=O)C(=C)[C@@H]21 | 74.1% (active)
18 | COc1cccc(NCCC(=O)c2cccc([N+](=O)[O-])c2)c1 | -10.5%
19 | Cc1ccc(C(=O)N2CCN(S(=O)(=O)N3CCOCC3)CC2)cc1 | 15.9%
20 | O=C(NCc1nnc(SCC(=O)N2CCC(Cc3ccccc3)CC2)o1)c1ccco1 | 13.2%
21 | COc1cncc(-c2cnc3sc(NCCc4ccccn4)nn23)c1 | 74.1% (active)
22 | Cc1ccc(C)c(Cn2nnc3c(=O)[nH]c(C(=O)Nc4ccc(F)cc4)nc32)c1 | 22.5%
23 | O=C(N/N=C/c1cc(Br)c(O)c([N+](=O)[O-])c1)C(O)(c1ccccc1)c1ccccc1 | -3.5%

Row | SMILES | inhibition
24 | C=CCNC(=S)NNc1ncnc2sc3c(c12)CC(C)(C)OC3 | -2%
25 | CS(=O)(=O)c1cccc(-c2ccc3nncn3c2)c1 | 5.2%
26 | CN(C)S(=O)(=O)c1ccc(N2CCCC2)c(C(=O)Nc2ccc(Br)cc2F)c1 | 21.3%
27 | Cc1oc2c(F)c(F)c(F)c(F)c2c1S(=O)(=O)Nc1cccc(C(F)(F)F)c1 | 50.4% (active)
28 | CCCNC(=O)c1c(Cl)cnn1-c1ccc(C)cc1 | 9.5%
29 | O=C(Nc1ccc(C(=O)N2CCOCC2)cc1)Nc1cccc(C(F)(F)F)c1 | 55.4% (active)
30 | CCOC(=O)c1sc2nc(C)nc(SCC(N)=O)c2c1C | 11.9%
31 | COc1cccc(OC)c1C(=O)Nc1ccc(Cc2ccncc2)cc1 | -1.5%
32 | Cc1ccc(NC(=O)Nc2cc(-c3ccccc3)nn2C)cc1Cl | -3.9%
33 | CC1(C(=O)Nc2cccnc2)Cc2c(-c3ccccc3)ccnc2O1 (stereo not given) | 14.4%
34 | COc1ccc(C(N)c2csc(NC(=O)Nc3cccc(C(F)(F)F)c3)n2)cc1 (stereo not given) | 24.7%
35 | COc1ccc(N2CCN(C(=O)COc3ccc4c(C)cc(=O)oc4c3)CC2)cc1 | -21.4%
36 | COc1ccc(C2=NO[C@@H]3C(=O)N(Cc4ccccc4)C(=O)[C@H]23)cc1OC | 11%
37 | COc1cccc(NC(=O)COC(=O)c2ccc3ccccc3n2)c1 | 3.6%
38 | CC(CN1CCCCC1)OC(=O)c1ccccc1Cl (stereo not given) | -7.9%
39 | Cc1nn(-c2ccccc2)c(C)c1/C=N/NC(=O)CSc1nc2ccccc2c(=O)n1-c1ccccc1 | 23.3%
40 | Cn1c(SCC(=O)NC2CCCCC2)nnc1-c1ccc(N)cc1 | 3.7%
41 | NC(=S)c1ccc(C(N)=S)o1 | 14.6%
42 | COCCN(C(=O)CCC(=O)Nc1nccs1)C(C(=O)NCCC(C)C)c1ccc(F)cc1 (stereo not given) | -16.8%
43 | S=C(NN=Cc1ccccn1)Nc1ccccn1 | 73.7% (active)
44 | O=C1/C(=C\c2ccccc2Cl)SC(=S)N1CCC(=O)N1CCCc2ccccc21 | 8.4%
45 | Cc1ccc(Cc2c(-c3ccccc3)nc3ccc(Cl)cn23)cc1 | 20.8%
46 | Cc1cccc(NC(=O)CCN2CC(C)CC(C)C2)c1 (stereo not given) | 1.5%

Row | SMILES | inhibition
47 | COc1ccc(NC(=O)c2cc(-c3cc(OC)c(OC)c(OC)c3)nc3ccccc23)c(OC)c1 | 60.9% (active)
48 | O=C(c1ccc(Cl)c([N+](=O)[O-])c1)N1CCN(c2ccccc2)CC1 | -1.9%
49 | CCC(C)[C@H]1COCCS(=O)(=O)N1Cc1ccc(C)cc1 (stereo not given in full) | -9.6%
50 | CCCCCCCCCCCCCCCC(=O)OC/C=C(C)/C=C/C=C(C)/C=C/C1=C(C)CCCC1(C)C | -16.9%
51 | COCc1c(C(=O)OCc2c(C)noc2C)oc2ccccc12 | -11.5%
52 | Cc1cc2nc(-c3ccco3)c(Cc3cccc(F)c3)n2c(C)c1Br | 62.5% (active)
53 | Cc1ccc(NC(=O)CSc2nnc(CNC(=O)c3ccccc3F)o2)cc1 | -6.4%
54 | CCNC(=O)C1CCCN(C(=O)c2ccc(OC)cc2OC)CC1 (stereo not given) | -9.2%
55 | COc1ccc2c(c1OC)C(=O)OC2Nc1nc(-c2ccccc2)cs1 (stereo not given) | 88.8% (active)
56 | Cc1ccnc(NS(=O)(=O)c2ccc(NC(=O)c3ccc(S(=O)(=O)N(C)C)cc3)cc2)n1 | 2.1%
57 | CC(=O)c1cccc(-c2cnc3c(NC=O)cc(-c4ccc(N5CCN(C)CC5)cc4)cn23)c1 | 22.9%
58 | N#CCCn1ncc2ccccc21 | -11.2%
59 | CC[N+]1(CC)CC2=Cc3ccccc3CC2C1 (stereo not given) | -4%
60 | CC12CCC(=O)C=C1CCC1C2C(O)CC2(C)C1CCC2(O)C(O)CO (stereo not given) | 24.8%
61 | O=C(Nc1nnc(Cc2ccc(Cl)cc2)s1)c1cccnc1 | 2.8%
62 | CC(=O)OC(C)C[N+](C)(C)C (stereo not given) | 80.7% (active)
63 | CCOC(=O)N1CCC(Nc2c(NCCCN3CCN(c4ccc(OC)cc4)CC3)c(=O)c2=O)CC1 | -6.5%
64 | C#CCN(C[C@H]1[C@H](OC(=O)NC2CCCC2)[C@H](OC(=O)NC2CCCC2)C[C@H]2C(=O)N(c3ccccc3)C(=O)[C@@H]12)S(=O)(=O)c1ccc(C)cc1 | 15.8%
65 | O=C1c2ccccc2NC(c2ccccc2O)N1NS(=O)(=O)c1ccccc1 (stereo not given) | -6.3%
66 | CCn1c(SCC(=O)Nc2ccccc2F)nc2c(c1=O)SC(C)C2 (stereo not given) | 6.5%
67 | COc1ccc(C(=NN)c2ccc(OC)cc2)cc1 | -2.7%
68 | C[C@H]1CC[C@]2(O[C@@H](CCO)C[C@@H](O)[C@@H]2O)O1 | -22.2%
69 | Cc1ccc(-n2ncc3c2CC(C)(C)CC3NC(=O)Cc2c(C)noc2C)cc1 (stereo not given) | 28.3%

Row | SMILES | inhibition
70 | CN(CC(=O)NNC(=O)CNC(=O)c1ccccc1Cl)S(=O)(=O)c1ccc(Cl)cc1 | 60.5% (active)
71 | COCOCCn1cc(CN2CCS(=O)(=O)N(Cc3ccc(-c4cccc(N(C)C)c4)cc3)C(CC(C)C)C2=O)nn1 (stereo not given) | 6.3%
72 | Cc1cc(=O)oc2c3c(cc(OCC(=O)NCC(O)c4ccccc4)c12)OC(C)(C)CC3 (stereo not given) | -24.9%
73 | O=C(CNC(=O)OCc1ccccc1)Oc1cc2oc(=O)cc(-c3ccccc3)c2cc1Cl | 72.8% (active)
74 | CCN(CC)S(=O)(=O)c1ccc2[nH]c(=O)cc(C(=O)N(C)C3CCS(=O)(=O)C3)c2c1 (stereo not given) | -1.3%
75 | CCN1CCC2(CCN(Cc3cn[nH]c3-c3ccc(OC)c(F)c3)C2)C1 (stereo not given) | 11%
76 | O=C(Nc1ccc(-n2cccn2)cc1)C1CCN(Cc2ccsc2)CC1 | 9.7%
77 | COc1cc(C(C(=O)NC2CCCC2)N(Cc2ccccc2)C(=O)c2snc(C(N)=O)c2N)ccc1O (stereo not given) | -3.3%
78 | Cc1cn([C@H]2C[C@H](O)[C@@H](CNC(=O)[C@H](N)Cc3cccnc3)O2)c(=O)[nH]c1=O | -3.6%
79 | CSc1nnc(NC(=O)c2nc(S(=O)(=O)Cc3ccc(C)cc3)ncc2Cl)s1 | 104% (active)
80 | C/C(=N/NC(=O)C1COc2ccccc2O1)c1ccco1 (stereo not given) | 17.3%
81 | CC(=O)c1ccccc1NC(=O)COC(=O)C1COc2ccccc2O1 (stereo not given) | -8.8%
82 | O=C(NC1(C(F)(F)F)N=C2SCCN2C1=O)c1ccco1 (stereo not given) | 3.6%
83 | O=c1ccc2c(-c3ccccc3S(=O)(=O)O)c3ccc(O)c(O)c3oc-2c1O | 22%
84 | Oc1ccc(Br)cc1/C=N/Nc1ccccn1 | 107% (active)
85 | C=CCN1C(=O)C(Cc2ccc(OCC)cc2)SC1=Nc1ccc(C(=O)O)cc1 (stereo not given) | 4.1%
86 | O=C(NCc1ccc(F)cc1)c1cc(C2CCCCN2C(=O)c2ccccn2)on1 (stereo not given) | 4.9%
87 | N#CC1(C#N)C(C(=O)C23CC4CC(CC(C4)C2)C3)C12CCOCC2 (stereo not given) | 12.2%
88 | O=C(/C=C/Sc1ncn[nH]1)c1ccc(Cl)cc1 | 42.7%
89 | C=CCn1c(C2CC(=O)N(c3ccc(C)cc3)C2)nc2ccccc21 (stereo not given) | -16.5%
90 | CC[C@H]1CN2CCc3cc(OC)c(OC)cc3[C@@H]2C[C@@H]1C[C@H]1NCCc2cc(OC)c(OC)cc21 | 82.5% (active)
